Screens from PubChem BioAssay.
CBX7 AlphaScr: blocks human CBX7 binding to H3K27me3 peptide. AlphaScreen His6-CBX7 / biotin-H3K27me3 peptide binding; active compounds read low. normalised signal (fraction of DMSO) (test concentration not listed). actives 1.1% (n = 66,000). AID 1224903; in the data active means normalised signal below about 0.5
Target sequence (O95931 whole entry, looked up): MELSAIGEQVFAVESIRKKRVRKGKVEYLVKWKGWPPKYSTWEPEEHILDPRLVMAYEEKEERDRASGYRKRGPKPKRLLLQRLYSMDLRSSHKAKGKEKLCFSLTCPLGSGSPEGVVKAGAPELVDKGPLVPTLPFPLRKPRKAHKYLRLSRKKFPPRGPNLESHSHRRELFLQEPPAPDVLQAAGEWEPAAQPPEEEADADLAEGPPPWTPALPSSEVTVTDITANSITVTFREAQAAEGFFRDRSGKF
A number is an active result; n = inactive. Only a selection was taken, and hits are over-represented in it overall.

SMILES	CBX7 AlphaScr
Cc1ccc2nsnc2c1NC(=O)c1cc(Br)ccc1Cl	n
COc1cc(OC)cc(-c2nnc(NC(=O)c3ccc(S(=O)(=O)N4CCCC4)cc3)o2)c1	n
O=S(=O)(NCC(Nc1ccccc1)c1ccccc1)c1ccc(Cl)cc1 (stereo unspecified)	n
CCCCNC(=O)CN1CCN(Cc2ccc(F)cc2Cl)C1=O	n
COc1ccc(CN2C(=O)c3cccnc3C2Nc2ccc(Br)cc2F)cc1 (stereo unspecified)	0.19
COCc1nnc(NC(=O)c2ccc(S(=O)(=O)N(CCC#N)CCC#N)cc2)o1	0.063
CCOC(=O)C1CCN(c2c(Nc3ccc(C(C)C)cc3)c(=O)c2=O)CC1	n
Cc1nn(-c2ccccc2)c(Cl)c1C(=O)Nc1ccccc1Cl	n
Cc1nc(C)c(-c2csc(Nc3cccc(C(=O)O)c3)n2)s1	n
CCC(=O)N1CCc2cc(S(=O)(=O)NCCc3ccc(C)cc3)ccc21	n
CCn1cnc2cc(NCc3ccccc3Cl)ccc21	n
CN(C)CCNC(=O)c1cc(-c2ccncc2)nc2ccccc12	n
CCc1ccc(NC(=O)c2cccc3c2C(=O)N(c2ccc(OC)cc2)C3)cc1	n
CCOc1ccc(-n2ccnc2SCC(=O)Nc2cc(Cl)ccc2OC)cc1	n
Cc1cc2ncn(CC(O)COc3ccccc3C)c2cc1C (stereo unspecified)	0.172
CCC(C)[C@@H](C(=O)NCCc1ccccc1)N1Cc2ccccc2C1=O (stereo partly specified)	n
COc1cc(S(=O)(=O)NCCc2c(C)[nH]c3ccc(F)cc23)c(C)cc1C	n
CC(=O)c1ccc(N2CCN(C(=O)CCc3nc(-c4ccccc4F)no3)CC2)cc1	n
CCCN(CCC)S(=O)(=O)c1ccc(C(=O)Nc2nnc(-c3ccc(Cl)s3)o2)cc1	n
Cc1nn(C)cc1CNC(=O)c1cc(-c2ccc3c(c2)OCO3)nc2ccccc12	n
Cc1cc(NC(=O)CCN2CCN(c3ccccc3C)CC2)no1	n
COc1ccc(Cl)cc1NC(=O)c1c(NCc2sccc2C)sc2c1CCCC2	0.39
COc1cccc2c(S(=O)(=O)Nc3ccc(C(=O)O)cc3)ccnc12	0.12
Cc1ccc2nc(-c3c[nH]c4ccccc34)c(Nc3ccc4c(c3)OCO4)n2c1	n
CC(=O)Nc1ccc(Oc2cc([N+](=O)[O-])cc3c2C(=O)Nc2ccccc2O3)cc1	n
SMILES	CBX7 AlphaScr
CCCN1CCN(C(=O)c2cc(C)n(-c3ccccc3)n2)CC1	n
COc1ccc(CCNc2oc(COc3ccc(Cl)cc3)nc2C#N)cc1	n
Cc1cc2nc(Cc3ccccc3Cl)c(=O)n(C)c2cc1C	n
O=C(Nc1ccc(O)cc1)c1cc2nc3c(c(C(F)(F)F)n2n1)CCc1ccccc1-3	n
CC1CCc2oc3ccc(NS(=O)(=O)c4cccs4)cc3c2C1 (stereo unspecified)	n
CCc1ccc(NC(=O)N(Cc2ccc3c(c2)CCCN3CC)C2CCCC2)cc1	0.34
CC1CN(S(=O)(=O)c2ccc(C(=O)Nc3nc(-c4ccccn4)cs3)cc2)CC(C)O1 (stereo unspecified)	0.31
CCOc1ccc(N2C(=O)c3cccnc3C2Nc2ccc(Br)c(C)c2)cc1 (stereo unspecified)	0.16
Cc1ccc(NC(=O)CCc2nnc3ccc(N4CCC5(CC4)OCCO5)nn23)cc1	n
COc1ccc(Cl)cc1NC(=O)CSc1nccn1-c1ccc(F)cc1	0.4
CCCCCCOc1ccc(N2C(=O)CC(NCCc3ccc(OC)cc3)C2=O)cc1 (stereo unspecified)	n
COc1cc(OC)c(NC2c3ccccc3C(=O)N2c2ccc(C)cn2)cc1Cl (stereo unspecified)	0.414
CCc1nnc(NC(=O)c2ccc(S(=O)(=O)N(CCOC)CCOC)cc2)o1	n
CN(Cc1ccccc1)C(=O)c1ccc(CNc2c(NC3CCCC3)c(=O)c2=O)cc1	n
COc1cc(OC)c(NC2c3ccccc3C(=O)N2Cc2ccccc2)cc1Cl (stereo unspecified)	n
COC(=O)c1c[nH]n2c(NCCc3ccccc3)c(-c3ccc(F)cc3)nc12	n
CCC(C)NC(=O)c1ccc2c(c1)N(Cc1cccc(F)c1)C(=O)c1ccccc1S2 (stereo unspecified)	n
COc1ccc(-n2nc(-c3ccc(Cl)cc3)cc2-c2ccc(Cl)cc2)cc1	n
Cc1cccc(-c2nc(CN3CCCC(C(=O)NC4CCC(C)CC4)C3)c(C)o2)c1 (stereo unspecified)	n
Clc1ccc(Nc2c(-c3ccccn3)nc3ccc(Cl)cn23)cc1	n
CN(c1ccccc1)S(=O)(=O)c1ccc(C(=O)Nc2nc(-c3ccc(Cl)cc3)cs2)cc1	n
COc1ccc(OC)c(NC(=O)c2cc(-c3ccc(Br)cc3)nc3ccccc23)c1	n
CCOC(=O)C1CCCN(c2c(NCCCN3CCN(CC)CC3)c(=O)c2=O)C1 (stereo unspecified)	n
O=C(Nc1ccc(Cl)cc1)c1cccnc1Nc1cccc(C(F)(F)F)c1	n
COc1ccc(-c2cc3nc(C)c(CCC(=O)Nc4ccc(Cl)cc4)c(C)n3n2)c(OC)c1	n
SMILES	CBX7 AlphaScr
Cc1ccc(C)c(-c2csc(Nc3ccc(S(=O)(=O)Nc4cc(C)on4)cc3)n2)c1	n
COc1ccccc1-c1csc(NC(=O)c2ccc(S(=O)(=O)N(C)C)cc2)n1	n
COc1ccc(-c2noc(N(C)CC(=O)Nc3ccccn3)n2)cc1	n
Cn1cnc2cc(NCc3cccc(Br)c3)ccc21	n
COc1cc(OC)cc(-c2nnc(NC(=O)c3ccc(S(=O)(=O)N4CCCCCC4)cc3)o2)c1	n
COCCNC(=O)c1ccc2c(c1)N(Cc1cccc(Cl)c1)C(=O)c1ccccc1S2	n
COc1ccc(NC(=O)c2cc3c(s2)-c2ccccc2OC3)cc1Cl	n
CCn1cnc2cc(NCc3ccccc3OC)ccc21	n
Cc1ccccc1NCc1nc2ccccc2n1C	n
Cc1cc(NC2c3ccccc3C(=O)N2Cc2ccccc2)ccc1Br (stereo unspecified)	n
O=C(Nc1nc2c(Cl)cccc2s1)c1ccc(S(=O)(=O)N2CCCC2)cc1	n
NC(=O)c1c(NC(=O)CN2CCCCC2)sc2c1CCCC2	n
Cc1onc(-c2ccccc2Cl)c1C(=O)NC(C)Cc1ccccc1 (stereo unspecified)	n
CCCN1CCCc2cc(CN(C(=O)Nc3ccc(Cl)c(Cl)c3)C(C)CC)ccc21 (stereo unspecified)	n
COc1ccc(OC)c(NC(=O)CSc2nccn2-c2ccccc2)c1	n
Cn1cnc2cc(NCc3ccccc3Cl)ccc21	n
O=C(Nc1nnc(-c2ccccc2)o1)c1ccc(Br)cc1	0.27
N#Cc1nc(COc2ccc(Cl)cc2)oc1NCCCn1ccnc1	n
CC1CCCN(S(=O)(=O)c2ccc(C(=O)Nc3nnc(-c4ccccc4Cl)o3)cc2)C1 (stereo unspecified)	0.01
O=C1C2=C(Nc3ccccc3SC2c2cccs2)c2ccccc21 (stereo unspecified)	0.395
CCOc1ccc(NC(=O)c2cnc(Nc3ccc(OC)cc3)c3ccccc23)cc1	n
Cc1ccc(-n2ncc3c(NCc4ccccn4)ncnc32)c(C)c1	0.12
CCCCNC(=O)CCCC1=NS(=O)(=O)c2ccccc2N1	n
COc1ccccc1C(=O)NCCc1c(C)[nH]c2ccc(OCc3ccccc3)cc12	0.436
COc1ccc(C)cc1NS(=O)(=O)c1cc(Br)cc2c1N(C(=O)C1CC1)CC2	n
SMILES	CBX7 AlphaScr
COc1ccc(-c2nc(CN3CCCC(C(=O)NCCc4ccc(C)cc4)C3)c(C)o2)cc1 (stereo unspecified)	n
COc1ccc(-c2nnc(NC(=O)c3ccc(S(=O)(=O)N4CC(C)CC(C)C4)cc3)o2)c(OC)c1 (stereo unspecified)	n
Cc1cc(Cl)ccc1NC(=O)CC1Sc2ccccc2NC1=O (stereo unspecified)	n
Cc1cccc(C)c1Nc1c(-c2ccccc2F)nc2cccc(C)n12	n
Cn1c(CNc2ccccc2O)nc2ccccc21	0.46
O=C(Cn1nc(Cc2ccncc2)c2ccccc2c1=O)NCc1ccc(F)cc1	n
COC(=O)c1c[nH]n2c(NC3CCC(C)CC3)c(-c3ccc(F)cc3)nc12 (stereo unspecified)	0.251
